# pPAFAH inh = pPAFAH (human) enzyme inhibition. recombinant pPAFAH, FP-rhodamine probe fluorescence polarization. inhibition, % at 3.39 µM. 330,000 compounds, 1.5% hits. AID 463082;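 active = inhibition above the mean inhibition across the screen plus 3 SD, cut at about 25% in these data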;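 note: inhibitors block binding of the rhodamine activity-based probe so polarization drops; 0% = enzyme with DMSO and 100% = wells lacking pPAFAH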
# Target sequence (Q13093 whole entry, looked up): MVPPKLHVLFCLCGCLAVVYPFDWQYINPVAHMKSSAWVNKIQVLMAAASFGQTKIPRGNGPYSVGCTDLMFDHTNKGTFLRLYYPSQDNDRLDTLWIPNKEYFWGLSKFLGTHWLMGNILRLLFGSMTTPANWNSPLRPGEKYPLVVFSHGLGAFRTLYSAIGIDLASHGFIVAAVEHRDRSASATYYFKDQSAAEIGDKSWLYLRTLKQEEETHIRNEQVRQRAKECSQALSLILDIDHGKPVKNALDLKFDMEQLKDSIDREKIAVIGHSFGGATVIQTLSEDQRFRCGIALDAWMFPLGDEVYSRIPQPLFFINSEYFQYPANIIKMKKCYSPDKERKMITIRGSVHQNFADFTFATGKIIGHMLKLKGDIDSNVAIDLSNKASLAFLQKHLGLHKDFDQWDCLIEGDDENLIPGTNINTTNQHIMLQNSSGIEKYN
# DAGLB inh = blocks human DAGLB lipase activity; HEK293T DAGLB membrane lysate, EnzChek fluorogenic substrate; inhibition, % at 5.17 µM; 340,000 compounds, 0.059% hits; AID 504411; in the data active = inhibition above about 34%;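 note: 0% = enzyme with vehicle and 100% = wells lacking enzyme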
# PAFAH1B3 inh = blocks human PAF acetylhydrolase 1B catalytic subunit 3; recombinant PAFAH1B3, FP-rhodamine probe, fluorescence polarization; inhibition, % at 3.39 µM; 340,000 compounds, 0.28% hits;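 active = inhibition above the screen-wide average of all tested compounds plus 3 SD, cut at about 25% in these data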;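 note: 0% = enzyme with DMSO only and 100% = wells lacking PAFAH1B3 protein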
# Target sequence (Q15102 whole entry, looked up): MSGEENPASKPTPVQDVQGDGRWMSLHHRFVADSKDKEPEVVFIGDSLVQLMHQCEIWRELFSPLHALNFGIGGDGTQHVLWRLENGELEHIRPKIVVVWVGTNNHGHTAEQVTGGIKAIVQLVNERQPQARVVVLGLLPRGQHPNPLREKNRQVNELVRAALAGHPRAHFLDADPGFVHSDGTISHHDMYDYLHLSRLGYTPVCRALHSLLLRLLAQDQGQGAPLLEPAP
# PAFAH1B2 FP inh = PAFAH1B2 (human) inhibition | recombinant PAFAH1B2, FP-rhodamine activity probe, fluorescence polarization | P68402 | 340,000 compounds, 1.2% hits | AID 492953 | inhibition, % at 3.39 µM;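 active = inhibition above the mean of all tested compounds plus 3 SD, cut at about 24% in these data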;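 note: 0% = enzyme with DMSO and 100% = wells lacking PAFAH1B2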
# HTRA1 inh = HTRA1 (human) protease inhibition; Q92743; recombinant HTRA1, FP-rhodamine activity-based probe, fluorescence polarization; inhibition, % at 5.96 µM; 340,000 compounds, 0.5% hits; in the data active = inhibition above about 36%;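 note: 0% = enzyme with DMSO and 100% = wells lacking enzyme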
# PAFAH2 FP inh = inhibitors of human PAFAH2; inhibition, % at 3.39 µM; 340,000 compounds, 0.99% hits; Q99487; recombinant PAFAH2, FP-rhodamine activity probe, fluorescence polarization;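 active = inhibition above the mean over all tested compounds plus 3 SD, cut at about 30% in these data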;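 note: inhibitors block probe labeling of enzyme so polarization drops; 0% = enzyme with DMSO and 100% = wells lacking PAFAH2 protein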
# PAFAH1B3 confirm = PAFAH1B3 (human) inhibition, confirmed | shares compounds with PAFAH1B3 inh | recombinant PAFAH1B3, FP-Rh activity-based probe, fluorescence polarization | inhibition, % at 3.39 µM | 390 compounds, 30% hits;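 active = average inhibition over triplicate runs above the hit cutoff set in the earlier primary screen, cut at about 25% in these data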;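 note: 0% = enzyme with DMSO and 100% = wells lacking PAFAH1B3 protein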
# The depositor's hits bear a star; x = not tested or not shown; ! = a repeat was not active. In the library only some 2.8% were active in any assay of this set; here they are far more common.
SMILES,pPAFAH inh,DAGLB inh,PAFAH1B3 inh,PAFAH1B2 FP inh,HTRA1 inh,PAFAH2 FP inh,PAFAH1B3 confirm
O=C(CCc1ccccc1)N=C1SC2CS(=O)(=O)CC2N1c1ccccc1 (stereo not given),4.8,0.6,4.8,2.5,-1.8,6.5,x
O=C(NCc1ccco1)c1cccc(Nc2nc3ccc(Br)cc3[nH]2)c1,20.1,-3.0,32.0*,20.2,5.9,-17.3,15.9
CC1Oc2ccccc2N(Cc2ccc(F)cc2)C1=O (stereo not given),3.6,-3.8,11.1,4.5,-0.7,16.9,x
CCc1nnc(NC(=O)c2sc3nc4cc(C)ccc4cc3c2N)s1,3.2,-0.9,27.3*,18.6,-6.1,12.1,20.1
CC(=C1C(=O)c2ccccc2C1=O)N1CCc2ccccc2C1,1.6,1.0,27.0*,1.9,-3.4,4.3,9.3
Cc1cccc2c1NC(=O)C2=O,x,-0.1,36.3*,13.7,23.2,16.1,24.9
CC(C)c1ccc(OCC(=O)NNC(=S)NC(=O)c2ccco2)c(Br)c1,9.0,-1.0,26.9*,17.9,-2.8,8.4,8.7
CCCCNC1=CC(=O)C(=O)c2ccccc21,4.2,2.6,25.3,2.4,2.3,7.8,x
Cc1cnc(NC(=O)C(C)N2CCN(C)CC2)s1 (stereo not given),-2.0,1.4,8.4,1.4,-3.2,4.0,x
COc1ccc(S(=O)(=O)N(C)C[C@H]2Oc3ncc(C#CC4(O)CCCC4)cc3C(=O)N([C@@H](C)CO)C[C@@H]2C)cc1,x,-1.9,x,x,-4.1,x,x
C=CCN(C)NC(=S)Nc1ccccc1,-2.4,-2.7,41.5*,-2.2,-0.2,2.7,14.0
Nc1cnccc1C(=O)O,17.6,-6.8,27.9*,13.2,20.2,16.1,18.6
CCc1cccc2c1NC(=O)C2=O,x,3.2,-0.6,0.8,-10.1,5.0,x
COc1ccc(CNC(=O)c2c(C)oc3c2C(=O)c2ccccc2C3=O)cc1,-1.8,1.1,37.0*,8.4,13.2,24.5,18.0
CCn1c(SCC(=O)N/N=C/C=C/c2ccco2)nnc1-c1ccccc1,9.8,-0.3,0.2,3.0,10.8,-1.6,x
N#Cc1cccc2c1-c1ccccc1/C2=N/NC(N)=S,16.4,1.1,3.6,5.4,-21.8,14.6,x
O=C(O)c1ccc(Nc2nc(-c3ccc([N+](=O)[O-])cc3)nc3ccccc23)cc1,x,1.6,26.2*,8.1,-2.8,10.6,13.8
O=c1[nH]c(Nc2ccc(F)cc2)cc2ccccc12,11.2,-5.8,56.3*,10.3,3.7,6.0,20.0
Nc1ccc(N(CCO)CCO)cc1,14.0,-1.7,37.6*,12.5,28.6,15.8,6.8
Nc1ccccc1Nc1nc2ccccc2[nH]1,3.3,-1.3,14.2,0.6,10.0,6.2,x
O=C(Nc1ncccc1O)c1ccc2c(c1)OCCO2,2.7,1.2,8.0,5.6,5.2,3.0,x
Cn1c2ccccc2c(=O)c2ccc(C#Cc3ccc(N)cc3)cc21,24.5,7.3,35.3*,1.5,-14.3,-12.6,16.6
COc1cc(NC(=O)c2ccc([N+](=O)[O-])cc2)c(OC)cc1NC(=O)CC(C)C,-1.5,1.6,1.1,-2.2,1.8,-4.9,x
O=C1CCN(Cc2ccc(O)cc2)CCN1[C@H](CO)c1ccccc1,1.1,-4.0,3.0,-5.0,-6.0,-2.1,x
O=C1C(Cl)=C(N2CCC(C(=O)O)CC2)C(=O)c2ccccc21,12.8,-1.6,41.3*,22.5,6.8,20.8,32.1*
SMILES,pPAFAH inh,DAGLB inh,PAFAH1B3 inh,PAFAH1B2 FP inh,HTRA1 inh,PAFAH2 FP inh,PAFAH1B3 confirm
COC(=O)c1[nH]c2ccc(C)cc2c1NC(=O)NC1CCCCC1,-0.1,1.4,2.6,-0.5,-0.1,-0.8,x
N#Cc1cc2c(nc1SCC(=O)N1CCOCC1)CCCCC2,13.6,0.7,26.1*,-2.2,-3.2,0.9,8.9
CC(=O)c1c2c3c(cccc3n(C)c1=O)C(=O)c1ccccc1-2,10.6,x,x,x,x,x,x
CC(C(=O)NCc1ccccn1)c1ccc([N+](=O)[O-])cc1 (stereo not given),-2.8,-1.9,2.8,-1.6,-0.5,2.5,x
Cc1[nH]n(-c2ccccc2)c(=O)c1N=Nc1c(O)cc(S(=O)(=O)N(C)C)c2ccccc12,21.7,16.1,27.4*,15.8,26.8,22.5,11.4
CCOC(=O)c1c(C)oc2c1c(C=NCCO)c(O)c1ccccc12,x,1.4,29.9*,7.1,-8.2,8.8,12.0
CCOC(=O)C1CCN(c2nc(N)c3c(N)nc(SCC(=O)O)cc3c2C#N)CC1,x,-9.3,36.9*,19.4,15.0,6.7,20.4
NC(=O)c1cnn(C2CCS(=O)(=O)C2)c1 (stereo not given),-2.6,0.2,1.6,-1.5,9.4,0.2,x
Cc1c(NC(=O)COC(=O)C2CC3C=CC2C3)c(=O)n(-c2ccccc2)n1C (stereo not given),2.0,0.0,12.4,1.3,2.7,-2.8,x
Cc1ccc(CN2C(=O)C(=O)N(CC(N)=O)C2=O)cc1,0.1,2.9,5.9,0.1,3.5,-8.3,x
COc1ccc(C(=O)OCC(=O)c2c(N)n(C)c(=O)n(C)c2=O)c(OC)c1OC,-4.3,0.2,25.6*,5.1,-1.2,3.7,9.2
O=C(O)c1cc(NN=C2c3ccccc3-c3ccccc32)ccc1Cl,5.2,12.7,47.7*,9.4,-16.5,23.5,37.2*
COc1ccc(/C=C/C(=O)OCC(=O)N2CCCC2)c(OC)c1,5.0,0.0,-2.5,0.8,2.1,16.1,x
COCCCNC(=O)c1ccc(CS(=O)(=O)c2ccc(Br)cc2)o1,-4.5,1.1,29.2*,-3.8,-38.6,10.1,8.3
CCn1c(SCC(=O)Nc2ccc(N(C)C)cc2)nnc1-c1ccco1,2.6,0.6,-1.5,-1.9,4.8,-5.1,x
O=C(N/N=C1\C/C(=N\NC(=O)c2ccncc2)c2ccccc21)c1ccncc1,22.0,4.3,27.6*,13.6,28.8,21.8,12.3
O=C1c2ccccc2C(=O)c2c1oc(C(F)(F)F)c2C(=O)c1ccccc1,3.8,2.5,40.4*,10.6,15.5,14.0,26.8*
O=C(N/N=C/c1ccccc1O)NC12CC3CC(CC(C3)C1)C2,5.1,6.0,26.2*,5.6,12.7,5.2,21.5
CSc1ncccc1C(=O)OCC(=O)NC1CCS(=O)(=O)C1 (stereo not given),-4.0,-0.4,-3.0,-0.2,4.3,5.7,x
[O-][n+]1c2c(c3c4non(O)c4ccc31)CCCC2,23.6,10.2,27.7*,4.6,20.0,8.1,16.3
